Several values for one entry are separate records, joined by “and”; a condition that tells them apart may be missing. Identical values can stand only once. Activity calls are given as the source filed them.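 How the source made its calls, unless noted: active means compounds whose cell count with miR-34 switched on is under 0.7 times the count with it off; inactive means the rest.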
Tests used:
[1] = viability loss with induced miR-34 in A549 – imaging, A549 dox-inducible miR-34, nuclei and caspase counts, primary screen (AID 1347080); settings: A549 miR-34 inducible, Hoechst nuclei count, 48 h
[2] = MELAS cybrid and Rieske KO viability enhancers – cell-based, MELAS cybrids, Rieske KO mouse fibroblasts, CellTiter-Glo, primary screen (AID 1508586;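 active means mean z-score across replicates of 1.96 or higher in either the MELAS or the Rieske mutant cell line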;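 further: z relative to plate mean and SD of compound and empty wells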); settings: low glucose
[3] = target: NAD(+) hydrolase SARM1 (Homo sapiens) (UniProt Q6SZW1); assay: blocking NAD cleavage by SARM1 SAM-TIR – cell lysate, NAD-Glo luminescence (AID 1508614;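 active means compound whose remaining NAD level is above about 45 nM, limit read from the data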); settings: SAM-TIR HEK293T lysate NADase, at 1 µM, stronger effect = higher value
Sequence of NAD(+) hydrolase SARM1 (Homo sapiens) (Q6SZW1 whole entry, looked up, the tested form may be a part): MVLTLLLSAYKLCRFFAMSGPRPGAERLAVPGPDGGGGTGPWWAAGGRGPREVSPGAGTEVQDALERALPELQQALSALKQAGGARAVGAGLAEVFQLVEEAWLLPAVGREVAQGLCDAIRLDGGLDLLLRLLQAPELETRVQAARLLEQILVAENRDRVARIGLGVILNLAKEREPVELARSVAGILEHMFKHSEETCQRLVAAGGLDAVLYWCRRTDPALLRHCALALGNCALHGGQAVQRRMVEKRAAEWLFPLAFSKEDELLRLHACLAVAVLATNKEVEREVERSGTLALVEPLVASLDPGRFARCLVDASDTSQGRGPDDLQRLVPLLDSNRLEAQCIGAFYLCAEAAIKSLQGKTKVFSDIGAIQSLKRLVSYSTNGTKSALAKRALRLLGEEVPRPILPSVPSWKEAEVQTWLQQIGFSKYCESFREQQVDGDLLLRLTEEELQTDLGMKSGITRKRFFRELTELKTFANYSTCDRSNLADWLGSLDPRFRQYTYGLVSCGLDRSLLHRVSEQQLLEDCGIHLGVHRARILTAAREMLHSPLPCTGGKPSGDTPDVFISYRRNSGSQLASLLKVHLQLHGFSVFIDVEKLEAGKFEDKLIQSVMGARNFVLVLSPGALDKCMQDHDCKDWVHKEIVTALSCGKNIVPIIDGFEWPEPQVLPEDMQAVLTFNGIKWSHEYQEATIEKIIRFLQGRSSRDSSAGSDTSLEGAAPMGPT

[4] = target: Mitogen-activated protein kinase 7 (Homo sapiens) (UniProt Q13164); assay: Gal4-ERK5 driven luciferase induction – cell-based, HTS, primary screen (AID 1508626;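 active means luciferase signal above three times the same-plate solvent-only control wells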;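 further: luciferase driven by Gal4-ERK5 fusion binding five Gal4 sites before minimal TATA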); settings: HeLa Gal4-ERK5 transactivation, 18 h, at 5 µM, stronger effect = higher value
Sequence of Mitogen-activated protein kinase 7 (Homo sapiens) (Q13164 whole entry, looked up, the tested form may be a part): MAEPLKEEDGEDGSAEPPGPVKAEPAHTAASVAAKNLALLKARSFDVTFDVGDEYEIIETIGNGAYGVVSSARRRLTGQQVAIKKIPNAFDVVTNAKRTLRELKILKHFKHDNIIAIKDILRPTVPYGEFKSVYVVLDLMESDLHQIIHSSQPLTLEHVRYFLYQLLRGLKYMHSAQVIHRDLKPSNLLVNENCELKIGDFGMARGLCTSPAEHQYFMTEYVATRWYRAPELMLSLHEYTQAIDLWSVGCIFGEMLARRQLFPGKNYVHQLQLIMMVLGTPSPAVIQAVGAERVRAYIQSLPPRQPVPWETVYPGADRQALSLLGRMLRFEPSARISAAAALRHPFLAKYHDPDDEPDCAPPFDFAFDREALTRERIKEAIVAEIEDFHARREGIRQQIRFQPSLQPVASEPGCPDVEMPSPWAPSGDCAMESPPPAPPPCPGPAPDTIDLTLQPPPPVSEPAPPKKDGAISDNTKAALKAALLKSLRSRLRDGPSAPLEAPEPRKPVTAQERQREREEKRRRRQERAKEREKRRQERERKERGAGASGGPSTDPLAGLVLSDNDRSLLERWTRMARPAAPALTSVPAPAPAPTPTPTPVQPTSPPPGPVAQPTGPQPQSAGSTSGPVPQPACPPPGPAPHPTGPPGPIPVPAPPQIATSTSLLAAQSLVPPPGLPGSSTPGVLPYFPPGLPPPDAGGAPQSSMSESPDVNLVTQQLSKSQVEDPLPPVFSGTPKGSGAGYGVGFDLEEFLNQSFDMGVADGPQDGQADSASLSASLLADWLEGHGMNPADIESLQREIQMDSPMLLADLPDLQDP

[5] = blockers of cellular phospholipid synthesis – cell-based, LOPAC library, screen 4, primary screen (AID 1347384; call rule not given here); settings: animal cells, phospholipid biosynthesis inhibition screen; at 10 µM
[6] = galactose survival enhancers in mitochondrial complex I cybrids – cell-based, galactose medium, ATP luminescence, primary screen (AID 1645843;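 active means z-score of at least 1.8 in each of two replicates, scored against plate mean and spread of sample wells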;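 further: positive z means more ATP and so rescue of galactose-driven cybrid death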); settings: complex I mutant cybrid cells, 72 h, stronger effect = higher value
[7] = growth inhibition, single agent or in combination, cell-based, chromothripsis tumors, cisplatin or BGB combos (AID 1671449; in the data active means inhibition above about 80%;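 further: cells exposed for 96 hours; 0% = vehicle DMSO and 100% = killing by high DMSO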); settings: LFS_MB_P medulloblastoma cells
[8] = growth inhibition, single agent and combos, cell-based, chromothripsis tumors, cisplatin or BGB combos (AID 1671450; in the data active means inhibition above about 80%;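 further: cells exposed to compound for four days; 0% = vehicle DMSO and 100% = cell killing by high DMSO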); settings: HDN33 neuroblastoma cells, stronger effect = higher value
[9] = growth inhibition, single agents and combos, ICB984, cell-based, cisplatin or BGB combos, synergistic combos for chromothripsis tumors (AID 1671451; call rule not given here;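 further: cells exposed for 96 hours before readout; 0% = vehicle DMSO and 100% = killing by high DMSO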); settings: ICB984 medulloblastoma cells, drug combinations, stronger effect = higher value
[10] = growth inhibition, single agents and combos, LFS_MB_1R, cell-based, cisplatin or BGB combos, synergistic combos for chromothripsis tumors (AID 1671452; in the data active means inhibition above about 80%;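 further: cells exposed for 96 hours before readout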); settings: LFS_MB_1R medulloblastoma cells, stronger effect = higher value
[11] = growth inhibition, single agents and combos, HTB85, cell-based, BGB or cisplatin IC20 combos, synergistic combos for chromothripsis tumors (AID 1671453; in the data active means inhibition above about 80%;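 further: cells exposed for 96 hours before readout; 0% = vehicle DMSO and 100% = high DMSO killing control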); settings: HTB85 osteosarcoma cells, drug combinations, stronger effect = higher value
[12] = growth inhibition, single agents and combos, CRL2098, cell-based, BGB or cisplatin IC20 combos, synergistic combos for chromothripsis tumors (AID 1671454; in the data active means inhibition above about 80%;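 further: cells exposed for 96 h before readout; 0% = vehicle DMSO and 100% = killing by high DMSO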); settings: CRL2098 osteosarcoma cells, drug combinations, stronger effect = higher value
[13] = growth inhibition, single agents and combos, HD-MB03, cell-based, BGB or cisplatin IC20 combos, synergistic combos for chromothripsis tumors (AID 1671455; in the data active means inhibition above about 83%;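 further: 0% = vehicle DMSO and 100% = high DMSO as cytotoxic control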); settings: HD-MB03 medulloblastoma cells, stronger effect = higher value
[14] = stronger effect = lower value, cell number ratio, induced over uninduced
[15] = measured here: relative caspase fold change +Dox/-Dox
[16] = measured here: total cells with miR-34 induction, stronger effect = lower value
[17] = measured here: total cells without miR-34 induction
[18] = MELAS cybrid survival, CellTiter-Glo 48 h, stronger effect = higher value
[19] = Rieske KO mouse fibroblast survival, CellTiter-Glo 72 h
[20] = measured here: combination with BGB IC40, at 0.05 µM

With `CC1CC(OC(=O)C(O)c2ccccc2)CC(C)(C)N1C` (stereo not given) the fold change [1, 14] was 0.792 (inactive), the fold change [1, 15] was 1.56 and the cell count [1, 16] was 7700. For the same compound, the cell count [1, 17] was 9720, the z-score [2, 18] was -0.0236 (inactive) and the z-score [2, 19] was -0.373. The remaining NAD [3] was 10 nM (inactive) and the luciferase signal [4] was 48 AU (inactive).
In the case of `CCOc1ccc(Cc2nccc3cc(OCC)c(OCC)cc23)cc1OCC`, the fold change [1, 14] is reported as 0.917 (inactive), the fold change [1, 15] is reported as 1.32 and the cell count [1, 16] is reported as 5900. For the same compound, the cell count [1, 17] was 6440, the z-score [2, 18] was 0.91 (inactive) and the z-score [2, 19] was 1.27. For the same compound, the remaining NAD [3] was 10 nM (inactive) and the luciferase signal [4] was 68 AU (inactive).
For `CCn1cc(C(=O)O)c(=O)c2cc3c(cc21)OCO3`, the fold change [1, 14] was 1.06 (inactive) and 0.943 (inactive) and 0.852 (inactive), the fold change [1, 15] was 0.823 and 1.43 and 2.84 and the cell count [1, 16] was 10300 and 9150 and 11200. For the same compound, the cell count [1, 17] was 9710 and 9700 and 13200, the outcome [5] was “inactive” and the z-score [2, 18] was 0.663 (inactive). For the same compound, the z-score [2, 19] was 0.252, the remaining NAD [3] was 10 nM (inactive) and the luciferase signal [4] was 88 AU (inactive). For the same compound, the z-score [6] was 0.245 (inactive), the inhibition ([7]; at 0.5 µM, stronger effect = higher value) was -36.8% (inactive) and the inhibition ([7]; measured here: combination with BGB IC20, at 0.005 µM) was -15.7%. The inhibition ([7]; measured here: combination with BGB IC40, at 0.005 µM) was -20.3%, the inhibition [7, 20] was -2.68% and the inhibition ([7]; measured here: combination with cisplatin, at 0.5 µM, stronger effect = higher value) was -50%. For the same compound, the inhibition ([7]; measured here: combination with cisplatin, at 5 µM, stronger effect = higher value) was -47.2%, the inhibition ([8]; BGB combo, at 5 µM) was -6.85% and the inhibition ([8]; at 0.5 µM) was 11.7% (inactive). The inhibition ([8]; cisplatin combo, at 5 µM) was -11.4%, the inhibition ([8]; measured here: with BGB IC20 combination, at 0.5 µM) was 31.7% and the inhibition ([8]; measured here: with cisplatin IC20 combination, at 0.5 µM) was -3.7%. It also gave an inhibition ([8]; single agent, at 5 µM) of 13.3%, an inhibition ([9]; BGB IC20 combo, at 0.005 µM) of -17.2% and an inhibition ([9]; BGB IC40 combo, at 0.005 µM) of 7.28%. For the same compound, the inhibition ([9]; BGB IC40 combo, at 0.05 µM) was 6.59%, the inhibition ([9]; at 0.5 µM) was -11.6% (inactive) and the inhibition ([9]; cisplatin combo, at 0.05 µM) was 6.59%. It also gave an inhibition ([9]; cisplatin combo, at 0.5 µM) of -23.1%, an inhibition ([9]; cisplatin combo, at 5 µM) of 6.27% and an inhibition ([9]; measured here: 5 uM single agent, at 5 µM) of -34.2%. The inhibition ([10]; at 0.5 µM) was 0.84% (inactive), the inhibition [10, 20] was -15.9% and the inhibition ([10]; measured here: combination with cisplatin, at 0.5 µM) was -7.75%. The inhibition ([10]; measured here: combination with cisplatin, at 5 µM) was -5.64%, the inhibition ([11]; at 0.5 µM) was -2.07% (inactive) and the inhibition ([11]; measured here: with BGB IC20, at 0.5 µM) was -19.1%. It also gave an inhibition ([11]; measured here: with BGB IC20, at 5 µM) of -10.5%, an inhibition ([11]; measured here: with cisplatin IC20, at 0.5 µM) of 12% and an inhibition ([11]; measured here: with cisplatin IC20, at 5 µM) of 2.66%. For the same compound, the inhibition ([11]; single agent, at 5 µM) was -16.7%, the inhibition ([12]; at 0.5 µM) was -34.7% (inactive) and the inhibition ([12]; measured here: combination with BGB at IC20, at 0.5 µM) was -42.4%. For the same compound, the inhibition ([12]; measured here: combination with cisplatin at IC20, at 0.5 µM) was -29.3%, the inhibition ([13]; at 0.5 µM) was 1.11% (inactive) and the inhibition ([13]; measured here: combo with BGB at IC20, at 0.5 µM) was -0.045%. It also gave an inhibition ([13]; measured here: combo with cisplatin at IC20, at 0.5 µM) of -3.84%.
In the case of `NC/C=C/C(=O)O`, the fold change [1, 14] is reported as 1.01 (inactive), the fold change [1, 15] is reported as 1.35 and the cell count [1, 16] is reported as 10300. The cell count [1, 17] was 10200, the outcome [5] was “inactive” and the luciferase signal [4] was 96 AU (inactive). The z-score [6] was 0.575 (inactive).
In the case of `CCN1CCC[C@H]1CNC(=O)c1c(O)c(Cl)cc(Cl)c1OC`, the fold change [1, 14] is reported as 1 (inactive) and 0.9 (inactive) and 0.875 (inactive), the fold change [1, 15] is reported as 1.23 and 0.728 and 0.77 and the cell count [1, 16] is reported as 9930 and 9080 and 9820. The cell count [1, 17] was 9900 and 10100 and 11200, the outcome [5] was “inactive” and the z-score [2, 18] was -0.782 (inactive) and -0.532 (inactive). The z-score [2, 19] was -0.0598 and -0.803 and the z-score [6] was 0.525 (inactive) and -0.165 (inactive) and 0.41 (inactive).
In the case of `C[n+]1cc2c3c(ccc2c2ccc4cc5c(cc4c21)OCO5)OCO3`, the fold change [1, 14] is reported as 0.823 (inactive) and 1.84 (inactive) and 1.11 (inactive), the fold change [1, 15] is reported as 0.926 and 0.714 and 1.64 and the cell count [1, 16] is reported as 552 and 933 and 1830. For the same compound, the cell count [1, 17] was 672 and 507 and 1640, the outcome [5] was “inactive” and the remaining NAD [3] was 10 nM (inactive). For the same compound, the luciferase signal [4] was 84 AU (inactive) and the z-score [6] was -1.38 (inactive).
In the case of `CC[C@]12CCCN3CCc4c(n(c5ccccc45)C(=O)C1)[C@@H]32`, the fold change [1, 14] is reported as 0.89 (inactive), the fold change [1, 15] is reported as 1.52 and the cell count [1, 16] is reported as 3350. For the same compound, the cell count [1, 17] was 3760, the z-score [2, 18] was 1.02 (inactive) and the z-score [2, 19] was 0.169.
In the case of `NS(=O)(=O)c1cc2c(cc1Cl)NC(C1CC3C=CC1C3)NS2(=O)=O` (stereo not given), the fold change [1, 14] is reported as 0.998 (inactive) and 0.957 (inactive) and 0.847 (inactive), the fold change [1, 15] is reported as 1.34 and 0.752 and 2.93 and the cell count [1, 16] is reported as 9070 and 9210 and 11400. For the same compound, the cell count [1, 17] was 9090 and 9620 and 13400, the outcome [5] was “inactive” and the luciferase signal [4] was 84 AU (inactive). The z-score [6] was 0.71 (inactive) and 0.55 (inactive).
For `C[N+]1(CCCCC[N+]2(C)CCCC2)CCCC1`, the fold change [1, 14] was 1.07 (inactive) and 0.91 (inactive), the fold change [1, 15] was 0.597 and 1.28 and the cell count [1, 16] was 10400 and 8690. For the same compound, the cell count [1, 17] was 9650 and 9550, the outcome [5] was “inactive” and the z-score [2, 18] was 0.607 (inactive). The z-score [2, 19] was 0.539, the luciferase signal [4] was 108 AU (inactive) and the z-score [6] was 0.235 (inactive).
With `Cc1c(NC(C)C)c(=O)n(-c2ccccc2)n1C` the fold change [1, 14] was 0.876 (inactive), the fold change [1, 15] was 1.14 and the cell count [1, 16] was 8020. For the same compound, the cell count [1, 17] was 9170, the z-score [2, 18] was -0.485 (inactive) and the z-score [2, 19] was -0.708. For the same compound, the remaining NAD [3] was 10 nM (inactive) and the luciferase signal [4] was 56 AU (inactive).
In the case of `C[C@](N)(Cc1ccc(O)cc1)C(=O)O`, the fold change [1, 14] is reported as 1.06 (inactive), the fold change [1, 15] is reported as 0.881 and the cell count [1, 16] is reported as 10300. The cell count [1, 17] was 9680, the outcome [5] was “inactive” and the luciferase signal [4] was 60 AU (inactive). For the same compound, the z-score [6] was 0.71 (inactive).
With `CC(C(=O)O)c1ccc2c(c1)[nH]c1ccc(Cl)cc12` (stereo not given) the fold change [1, 14] was 0.887 (inactive) and 0.921 (inactive), the fold change [1, 15] was 0.75 and 3.71 and the cell count [1, 16] was 8310 and 12000. For the same compound, the cell count [1, 17] was 9370 and 13100, the z-score [2, 18] was -0.267 (inactive) and -0.0777 (inactive) and the z-score [2, 19] was -0.169 and 0.447. The remaining NAD [3] was 10 nM (inactive) and the luciferase signal [4] was 16 AU (inactive).

Source: PubChem BioAssay
